From PubChem BioAssay (NCI)
Compounds without any hit were thinned out: in the full panel of roughly 83,000, 20% have a hit.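 Single-dose data. Exposure time 48 hours. Values below 10 considered active.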 Unmarked numbers belong to inactive results. The source made the active and inactive calls.

Columns and labels:
Assay in all cases: NCI-60 one-dose screen, 48 h (100 = growth as untreated, 0 = no growth, -100 = all killed)
[1] = tested on: NCI-H23 lung; conditions: 10 µM unless noted
[2] = tested on: NCI-H226 lung; conditions: 10 µM unless noted
[3] = tested on: NCI-H322M lung; conditions: 10 µM unless noted
[4] = tested on: HOP-62 NSCLC; conditions: 10 µM unless noted
[5] = tested on: NCI-H460 lung; conditions: 10 µM unless noted
[6] = tested on: NCI-H522 lung; conditions: 10 µM unless noted
[7] = tested on: A549/ATCC NSCLC; conditions: 10 µM unless noted
[8] = tested on: 786-0 renal; conditions: 10 µM unless noted
[9] = tested on: COLO 205 colon; conditions: 10 µM unless noted
[10] = tested on: DU-145 prostate; conditions: 10 µM unless noted
[11] = tested on: K-562 leukemia; conditions: 10 µM unless noted
[12] = tested on: MALME-3M melanoma; conditions: 10 µM unless noted
[13] = tested on: MDA-MB-231 breast; conditions: 10 µM unless noted
[14] = tested on: RXF 393 renal; conditions: 10 µM unless noted
[15] = tested on: SF-268 CNS; conditions: 10 µM unless noted
[16] = tested on: SF-295 CNS; conditions: 10 µM unless noted
[17] = tested on: SF-539 CNS; conditions: 10 µM unless noted
[18] = tested on: UACC-257 melanoma; conditions: 10 µM unless noted
[19] = tested on: M14 melanoma; conditions: 10 µM unless noted
[20] = tested on: HOP-92 NSCLC; conditions: 10 µM

Structure (SMILES)	growth [1]	growth [2]	growth [3]	growth [4]	growth [5]	growth [6]	growth [7]	growth [8]	growth [9]	growth [10]	growth [11]	growth [12]	growth [13]	growth [14]	growth [15]	growth [16]	growth [17]	growth [18]	growth [19]	growth [20] [%]
N/C(=N\C(N)=N\c1nc2ccccc2s1)c1ccncc1Cl	33.9%	67.8%	80.6%	51.6%	23.4%	18.4%	71%	42.7%	50.4%	45.7%	17.1%	45.7%	45%	8.87% (active)	52.6%	-22.2% (active)	7.8% (active)	79.7%	32.4%	–
C=C(C)[C@@H]1CC[C@]2(COP(=O)(OCC)OCC)CC[C@]3(C)[C@H](CC[C@@H]4[C@@]5(C)CCCNC(C)(C)[C@@H]5CC[C@]43C)[C@@H]12	37.1%	53.8%	84.7%	62.9%	-32.8% (active)	–	–	35.7%	-15.4% (active)	31.8%	-10.7% (active)	-51.8% (active)	52%	-8.28% (active)	50.1%	19.8%	57.7%	29.1%	-46.4% (active)	41
O=C1CC(=O)N2CSCN(C(c3ccccc3)c3nc4ncncc4[nH]3)C2=N1 (stereo unspecified)	99.7%	107%	106%	96.8%	112%	93.9%	105%	104%	114%	110%	102%	80.5%	101%	105%	103%	99.1%	99.1%	108%	–	–
Nc1nc(-c2cccc([N+](=O)[O-])c2)c(N=Nc2cccc([N+](=O)[O-])c2)s1	-25.6% (active)	14.9%	64.6%	16.5%	4.2% (active)	-12% (active)	17.5%	-70.4% (active)	106%	56.7%	81.9%	52.4%	19.5%	-64.5% (active)	14.7%	1.91% (active)	-26.4% (active)	88.6%	14.9%	–
O=C(Nc1cccc(Cl)c1)Nc1nc2ccc([N+](=O)[O-])cc2o1	12.6%	29%	17.4%	22.2%	7.51% (active)	-0.721% (active)	17.2%	28%	-5.17% (active)	26.8%	12.3%	-4.16% (active)	25.8%	-3.23% (active)	7.72% (active)	24.5%	11.4%	1.92% (active)	18.2%	–
CN1CCN(Cc2ccc(NC(=O)c3cncc(C#Cc4cnn5cccnc45)c3)cc2C(F)(F)F)CC1	-23.1% (active)	-14% (active)	19.8%	10.2%	3.16% (active)	-58.7% (active)	5.71% (active)	27.1%	-56.6% (active)	6.94% (active)	-11.5% (active)	-16.7% (active)	5.29% (active)	-76.5% (active)	-5.38% (active)	56.7%	14.8%	44.5%	-43.9% (active)	–
Nc1nc(Nc2ccccc2SSc2ccccc2Nc2nc(N)nc(-c3cccc(Br)c3)n2)nc(-c2cccc(Br)c2)n1	31.6%	47.8%	94.8%	11.8%	31.8%	–	1.19% (active)	79.3%	116%	62.1%	58.8%	99.9%	57.3%	58%	36.9%	29.8%	95.2%	112%	90.4%	86
O=S(=O)(NC1c2ccccc2C[C@H]1O)c1ccc(Cl)cc1Cl (stereo partly specified)	92.3%	93.6%	94.6%	103%	101%	98.3%	93.5%	102%	114%	114%	95.2%	93.6%	99.5%	107%	96.7%	108%	101%	102%	92.3%	–
Nc1ccccc1NC(=O)c1ccc(NC(=O)C/C=C/c2cccnc2)cn1	22.7%	25.1%	35.9%	27.1%	31.6%	0.109% (active)	33.5%	31.9%	-21.9% (active)	6.29% (active)	15.7%	15.6%	41.6%	-35.5% (active)	28.3%	21.8%	9.41% (active)	14.5%	–	–
O=C(CSc1nc2ccccc2c(=O)n1-c1ccccc1)Nc1cccc(C(=O)/C=C/c2ccccc2Cl)c1	96.8%	97.1%	106%	118%	101%	97.4%	97.6%	105%	119%	105%	94.8%	113%	99.7%	96.7%	101%	102%	102%	112%	103%	–
O=S(=O)(Nc1ccc(I)cc1Cl)c1ccc(-c2cnc(C3CC3)o2)cc1	45.4%	62.5%	64.8%	52.7%	28.8%	34%	54.6%	40.4%	50.2%	50.2%	19.8%	47.3%	57.5%	-4.05% (active)	58.9%	2.33% (active)	21.4%	58.5%	29.6%	–
Nc1nc(-c2cccc([N+](=O)[O-])c2)c(N=Nc2ccccc2)s1	70.2%	73.1%	76.2%	80.6%	56.6%	48.6%	60%	59.7%	63.1%	69.5%	32.8%	103%	62%	-16.3% (active)	66.4%	63%	71.6%	93.4%	57.7%	–
N#C/C(=C\c1ccc(-c2ccc(Cl)cc2Cl)o1)c1ccc(F)cc1	87.7%	5.86% (active)	93.4%	82.2%	90.7%	88.1%	100%	94%	100%	102%	92.5%	98.7%	83.4%	67.5%	92.3%	99.8%	89.9%	104%	95.3%	–
Clc1nc2ccccc2nc1-c1nnc(C2CCCCC2)o1	86.3%	84.7%	97.8%	106%	97.5%	99%	98.4%	106%	110%	91.3%	80.9%	95.2%	105%	87.6%	101%	106%	97.7%	96.7%	94.3%	–
Cc1[nH]c(C(=O)Nc2ccccc2OCc2cccc(C(=O)N3CCC[C@@H](N)C3)c2)c(Cl)c1Cl	-80.6% (active)	-67.4% (active)	-94.3% (active)	-60.4% (active)	-73.7% (active)	-66.5% (active)	-77% (active)	-72.6% (active)	-64% (active)	-89.3% (active)	-49.6% (active)	-79.1% (active)	-75.8% (active)	-87.6% (active)	-66.9% (active)	-91.7% (active)	-89.2% (active)	-72.4% (active)	-85.7% (active)	–
CC(C)(C)CC(C)(C)n1nnnc1C(Nc1nccs1)c1cc2cccc3ccc4cccc1c4c32 (stereo unspecified)	102%	3.26% (active)	93.9%	89%	103%	96.8%	107%	102%	114%	107%	111%	94%	97.2%	119%	94.8%	94.9%	92.7%	104%	111%	–
